{"source": "PubChem BioAssay AID588579", "about": "(National Center for Advancing Translational Sciences (NCATS), 2011)", "note": "Values joined by “and” are separate entries in the source; they are usually repeats but may differ in a detail not shown here. Identical values can stand only once. In all, about 400,000 compounds went through this assay and about 2,200 (0.55%) were called active. Another 1% or so got no clear call; they are omitted. Calls come from the whole dose curve; as a rule, active = well fitted inhibition curve with a large enough effect; inconclusive = small, poorly fitted or top-dose-only effect, or another doubt; inactive = no such curve, though single readings can be large or run the other way. The sample as a whole holds a higher share of actives than the screen did. More than one record can exist for a structure, and the calls need not agree. % is set by controls: 0 for no effect and ±100 for the full control effect; potency is the fitted concentration of half-maximal effect.", "data": [{"target": "DNA polymerase kappa (Homo sapiens) (UniProt Q9UBT6)", "sequence (Q9UBT6 whole entry, looked up)": "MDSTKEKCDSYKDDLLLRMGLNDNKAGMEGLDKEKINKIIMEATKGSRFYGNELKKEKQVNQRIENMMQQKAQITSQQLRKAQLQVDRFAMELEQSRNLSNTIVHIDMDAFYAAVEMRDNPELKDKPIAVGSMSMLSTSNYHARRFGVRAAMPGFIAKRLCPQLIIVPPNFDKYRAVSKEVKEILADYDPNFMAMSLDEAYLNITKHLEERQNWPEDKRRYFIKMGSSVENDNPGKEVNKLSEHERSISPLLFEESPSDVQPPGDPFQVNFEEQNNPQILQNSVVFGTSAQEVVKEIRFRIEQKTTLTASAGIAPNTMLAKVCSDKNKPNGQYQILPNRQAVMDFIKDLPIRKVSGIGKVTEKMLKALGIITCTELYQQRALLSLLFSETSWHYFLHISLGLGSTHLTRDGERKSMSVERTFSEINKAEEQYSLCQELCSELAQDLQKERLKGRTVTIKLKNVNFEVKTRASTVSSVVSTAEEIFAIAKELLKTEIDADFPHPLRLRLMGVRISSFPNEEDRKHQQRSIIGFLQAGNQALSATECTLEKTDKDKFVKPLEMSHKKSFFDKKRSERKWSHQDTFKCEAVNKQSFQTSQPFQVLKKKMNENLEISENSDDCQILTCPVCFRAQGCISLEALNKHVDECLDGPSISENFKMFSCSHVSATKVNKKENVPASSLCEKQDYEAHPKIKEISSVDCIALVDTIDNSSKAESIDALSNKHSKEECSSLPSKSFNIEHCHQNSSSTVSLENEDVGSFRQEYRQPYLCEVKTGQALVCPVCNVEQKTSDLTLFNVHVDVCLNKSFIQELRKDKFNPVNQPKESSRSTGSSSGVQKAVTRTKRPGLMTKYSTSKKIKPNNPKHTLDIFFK", "experiment": "qHTS for Inhibitors of Polymerase Kappa", "conditions": "purified Pol kappa, fluorescent DNA synthesis assay, 10 min; series mostly up to 60.1 µM; activity, negative = inhibition: at the top concentration", "description": "The processing and repair of DNA interstrand crosslinks (ICL) in eukaryotic cells are extremely complex, potentially involving multiple DNA repair and damage tolerance pathways, including homologous recombination, nucleotide excision repair, translesion synthesis (TLS), and cell cycle checkpoints.\nTo that end, in a collaboration between the Oregon Health & Science University and the NIH Chemical Genomics Center a 1536-well high-throughput screen was developed. This fluorescent screen was assayed against the NIH Molecular Libraries Small Molecule Repository (MLSMR) to discover inhibitors of Pol Kappa.\nNIH Chemical Genomics Center [NCGC]\nNIH Molecular Libraries Probe Centers Network [MLPCN]\nAssay Submitter (PI): Stephen Lloyd, Oregon Health & Science University\nThree microliters of reagents (buffer in column 3 and 4 as negative control and 10 nM Pol kappa in columns 1, 2, and 5-48) were dispensed into a 1536-well black solid-bottom plate. Compounds (23 nL) were transferred via Kalypsys pin tool equipped with 1536-pin array. The plates were then incubated for 15 min at room temperature, and 1 uL substrate (50 nM final concentration) were then added to start the reaction and kinetically read twice at 0 min and 10 min on the Viewlux reader", "values": [{"compound": "COc1ccc(N2C(=O)/C(=C/c3ccco3)C(=O)NC2=S)cc1", "Potency": "4.47 µM (active)"}, {"compound": "CCCCCCCCCCCCN=C(N)N", "activity, negative = inhibition": "23.6% (inactive)"}, {"compound": "O=C(Nc1cccc(F)c1)N1CC[C@@]2(CCCN(C(=O)Oc3ccccc3)C2)C1", "activity, negative = inhibition": "-3.75% (inactive)"}, {"compound": "CCCN(C/C=C/I)C1CCc2ccc(O)cc2C1", "note": "(centres undefined)", "activity, negative = inhibition": "-4.88% [at 19.4 µM] (inactive)"}, {"compound": "O=C1NC(=O)N(c2ccccc2)C(=O)/C1=C/c1ccc([N+](=O)[O-])s1", "Potency": "31.6 µM (active)"}, {"compound": "COc1ccc(C2Oc3c(I)c(OC)cc(OC)c3CC2O)cc1OC", "note": "(centres undefined)", "activity, negative = inhibition": "1.84% (inactive)"}, {"compound": "O=C1CCc2cccc3c2N1CC3", "activity, negative = inhibition": "-11.9% [at 12 µM] (inactive)"}, {"compound": "CC1=CC(=O)C2=C(C)C[C@H](O)[C@H]3[C@H](C)C(=O)O[C@@H]3C12", "note": "(some centres undefined)", "activity, negative = inhibition": "-5.66% [at 19.4 µM] (inactive)"}, {"compound": "N[C@H](Cc1o[nH]c(=O)c1Cl)C(=O)O", "activity, negative = inhibition": "-6.05% [at 19.4 µM] (inactive)"}, {"compound": "CN(C)[C@@H]1C(=O)C(C(N)=O)=C(O)[C@@]2(O)C(=O)C3=C(O)c4c(O)cccc4[C@@](C)(O)C3CC12", "note": "(some centres undefined)", "activity, negative = inhibition": "-10.9% (inactive)"}, {"compound": "CC(CCC(=O)O)C1CCC2C3C(O)C[C@@H]4CC(O)CC[C@@]4(C)C3CC[C@@]12C", "note": "(some centres undefined)", "activity, negative = inhibition": "-1.37% (inactive)"}, {"compound": "ClCCN(CCCl)c1ccc(C=Nc2ccc(/C=C/c3ccnc4ccccc34)cc2)cc1", "activity, negative = inhibition": "-11.1% [at 107 µM] (inactive)"}, {"compound": "CC(=O)[O][Sn]([c]1ccccc1)([c]1ccccc1)[c]1ccccc1", "activity, negative = inhibition": "4.82% (inactive)"}, {"compound": "C=CCN1CCC2(C)c3cc(O)ccc3CC1[C@@H]2C", "note": "(some centres undefined)", "activity, negative = inhibition": "7.6% [at 19.4 µM] (inactive)"}, {"compound": "NC[C@H](O)c1ccc(O)cc1", "activity, negative = inhibition": "-4.18% [at 12 µM] (inactive)"}, {"compound": "CC(C)(O)c1[se]c2ccccc2c1I", "activity, negative = inhibition": "-19.7% [at 107 µM] (inactive)"}, {"compound": "CCCCC/C=C\\C/C=C\\C/C=C\\C/C=C\\CCCCCC(=O)NCCO", "activity, negative = inhibition": "2.79% [at 19.4 µM] (inactive)"}, {"compound": "CN1CCN(C(=O)O[C@@H]2c3nccnc3C(=O)N2c2ccc(Cl)cn2)CC1", "activity, negative = inhibition": "-8.72% [at 19.4 µM] (inactive)"}, {"compound": "C[C@@]12CC[C@H]3[C@@H](CC[C@]4(O)C[C@H](O)CC[C@@]34C=O)[C@]1(O)CC[C@@H]2C1=CC(=O)OC1", "activity, negative = inhibition": "-6.33% [at 12 µM] (inactive)"}, {"compound": "Fc1ccc(C(OCCN2CCN(C/C=C\\c3ccccc3)CC2)c2ccc(F)cc2)cc1", "activity, negative = inhibition": "-16.7% [at 19.4 µM] (inactive)"}, {"compound": "C[C@H]1C/C=C/[C@@H]2[C@@H]3O[C@]3(C)[C@@H](C)[C@H]3[C@H](Cc4ccccc4)NC(=O)[C@]32OC(=O)O/C=C/[C@](C)(O)C1=O", "activity, negative = inhibition": "-10.2% [at 12 µM] (inactive)"}, {"compound": "CN(C)C1C(=O)C(C(N)=O)=C(O)[C@@]2(O)C(=O)C3=C(O)c4c(O)cccc4[C@@](C)(O)C3C[C@@H]12", "note": "(some centres undefined)", "activity, negative = inhibition": "-12% [at 19.4 µM] (inactive)"}, {"compound": "CC(C)(c1ccc(OC[C@@H]2CO2)cc1)c1ccc(OC[C@H]2CO2)cc1", "activity, negative = inhibition": "-11.1% [at 19.4 µM] (inactive)"}, {"compound": "C[C@@]12CCC3C(CC[C@@H]4CC(O)CC[C@@]34C)C1CCC2O", "note": "(some centres undefined)", "activity, negative = inhibition": "2.74% (inactive)"}, {"compound": "C[C@@H]1C[C@H]2CC[C@H](O2)[C@H](C)C(=O)O[C@@H](C)C[C@@H]2CC[C@@H](O2)[C@@H](C)C(=O)O[C@H](C)C[C@H]2CC[C@H](O2)[C@H](C)C(=O)O[C@@H](C)C[C@@H]2CC[C@@H](O2)[C@@H](C)C(=O)O1", "activity, negative = inhibition": "6.33% (inactive)"}, {"compound": "C[C@]12O[C@H](C[C@@]1(O)C(=O)O)n1c3ccccc3c3c4c(c5c6ccccc6n2c5c31)CNC4=O", "activity, negative = inhibition": "-9.21% (inactive)"}, {"compound": "CCCCCCCCc1[se]c2ccccc2c1Br", "activity, negative = inhibition": "-2.11% (inactive)"}, {"compound": "COc1cccc(N2C(=O)NC(=O)/C(=C\\c3ccc([N+](=O)[O-])s3)C2=O)c1", "Potency": "25.1 µM (active)"}, {"compound": "CC[C@@H]1CN2CC[C@@H]1C[C@H]2[C@H](O)c1ccnc2ccc(OC)cc12", "activity, negative = inhibition": "-10.2% [at 19.4 µM] (inactive)"}, {"compound": "CC(=O)OC1C2CCC3C1(CC(O)[C@@]1(O)[C@@H](CC(O)C1(C)C)[C@]3(C)O)C[C@@]2(C)O", "note": "(some centres undefined)", "activity, negative = inhibition": "0.942% (inactive)"}, {"compound": "CN=C(NC#N)NCCSCc1nc[nH]c1C", "Potency": "inactive and 28.2 µM (active)"}, {"compound": "Cc1c(C(=O)O)cccc1-n1c(C)cc(/C=C2\\C(=O)NC(=O)N(c3ccc4c(c3)OCO4)C2=O)c1C", "Potency": "44.7 µM (active)"}, {"compound": "CN1[C@@H]2CC[C@H]1CC(OC(=O)c1cc(Cl)cc(Cl)c1)C2", "note": "(some centres undefined)", "activity, negative = inhibition": "-5.99% [at 19.4 µM] (inactive)"}, {"compound": "N[C@H](C(=O)O)c1cc(=O)[nH]o1", "activity, negative = inhibition": "-6.61% [at 19.4 µM] (inactive)"}, {"compound": "C[C@@H]1C[C@@H]2O[C@H]2/C=C\\C=C\\C(=O)Cc2c(Cl)c(O)cc(O)c2C(=O)O1", "Potency": "39.8 µM (active)"}, {"compound": "c1ccc(CN2CC[C@@]3(CCCNC3)C2)cc1", "activity, negative = inhibition": "-4.77% (inactive)"}, {"compound": "Nc1ccc(-c2ccc(N)c(N)c2)cc1N", "activity, negative = inhibition": "11.1% (inactive)"}, {"compound": "N#CC(C#N)=Cc1cc(O)c(O)c([N+](=O)[O-])c1", "Potency": "2.82 µM (active)"}, {"compound": "O=C1CC(=O)N(Cc2ccccc2)C(=O)N1CCCCCCN1C(=O)CC(=O)N(Cc2ccccc2)C1=O", "Potency": "22.4 µM (active)"}, {"compound": "C/C(=C\\C=C/[C@@H](C)C(=O)O)[C@H]1CN[C@H](C(=O)O)[C@@H]1CC(=O)O", "activity, negative = inhibition": "-13.7% [at 19.4 µM] (inactive)"}, {"compound": "CO[C@H]1[C@@H](O)[C@@H](C)O[C@H](O[C@H]2[C@H](Oc3cccc4c(O)c5c(=O)oc6ccc(C)c7c(=O)oc(c34)c5c67)O[C@H](C)[C@H](O)[C@@H]2O)[C@@H]1O", "Potency": "35.5 µM (active)"}, {"compound": "c1ccc(N2CC[C@@]3(CCCNC3)C2)nc1", "activity, negative = inhibition": "8.04% (inactive)"}, {"compound": "CO[C@@H]1C[C@@H](C[C@H]2CC[C@H](C)[C@@H]([C@@H](C)C(=O)O)O2)O[C@]2(O[C@](C)([C@H]3CC[C@@](C)(C4OC([C@H]5O[C@@](O)(CO)[C@H](C)C[C@@H]5C)C[C@@H]4C)O3)C[C@H]2C)[C@@H]1C", "note": "(some centres undefined)", "activity, negative = inhibition": "0.283% [at 19.4 µM] (inactive)"}, {"compound": "C=CCSSCC=C", "activity, negative = inhibition": "-7.05% (inactive)"}, {"compound": "Cc1cc(/C=C2/C(=O)NC(=O)N(Cc3ccco3)C2=O)c(C)n1-c1ccc(C(=O)O)cc1", "Potency": "50.1 µM (active)"}, {"compound": "CCN1C[C@]2(C)CC[C@H](O)[C@@]34[C@@H]5CC6[C@@H](OC)C[C@@](O)([C@@H]5[C@@H]6O)[C@H](C[C@@H]23)[C@H]14", "activity, negative = inhibition": "-3.02% [at 12 µM] (inactive)"}, {"compound": "O=C(N/N=C/c1ccc([N+](=O)[O-])o1)c1cc([N+](=O)[O-])cc([N+](=O)[O-])c1O", "activity, negative = inhibition": "-2.87% [at 19.4 µM] (inactive)"}, {"compound": "c1ccc(CCCCN2CCC(c3ccccc3)CC2)cc1", "Potency": "inactive"}, {"compound": "COc1ccc2[nH]cc(CCNCc3ccc(Br)cc3)c2c1", "activity, negative = inhibition": "2.66% [at 19.4 µM] (inactive)"}, {"compound": "CC[N+](C)(CC)CCC[n+]1c(-c2ccccc2)c2cc(N)ccc2c2ccc(N)cc21", "Potency": "6.31 µM (active)"}, {"compound": "Cc1cccc2c3c(ccc12)C1=C(C(=O)C3=O)C(C)CO1", "note": "(centres undefined)", "Potency": "20 µM (active)"}, {"compound": "CN[C@@H]1C[C@H]2O[C@@](C)([C@@H]1OC)n1c3ccccc3c3c4c(c5c6ccccc6n2c5c31)C(=O)NC4", "Potency": "inactive"}, {"compound": "CC(C)(Cc1c[nH]c2ccc(Cl)cc12)NCCOc1ccccc1OCC1CC1", "Potency": "inactive"}, {"compound": "CN(C)C[C@H]1CCCC[C@]1(O)c1cccc(O)c1", "activity, negative = inhibition": "15.6% (inactive)"}, {"compound": "C[C@]12CC[C@@H]3c4ccc(O)cc4C[C@@H](CCCCCCCCCS(=O)CCCC(F)(F)C(F)(F)F)C3[C@@H]1CC[C@@H]2O", "note": "(some centres undefined)", "activity, negative = inhibition": "-16.9% (inactive)"}, {"compound": "CCN(CC)c1nc(C)cc(OP(=S)(OC)OC)n1", "activity, negative = inhibition": "14.8% (inactive)"}, {"compound": "COC1CC(OC2CC[C@@]3(C=O)C4CC[C@]5(C)C(C6=CC(=O)OC6)CC[C@@]5(O)C4CC[C@]3(O)C2)OC(C)C1O", "note": "(some centres undefined)", "activity, negative = inhibition": "-7.19% (inactive)"}, {"compound": "N#Cc1cc(Br)c(O)c(Br)c1", "activity, negative = inhibition": "12.6% (inactive)"}, {"compound": "c1ccc2sc(SNC3CCCCC3)nc2c1", "activity, negative = inhibition": "-5.44% (inactive)"}, {"compound": "CC(C)(C)c1ccc(CN2C(=O)CN=C(c3ccccc3)c3ccccc32)cc1", "activity, negative = inhibition": "-14.9% [at 107 µM] (inactive)"}, {"compound": "CCN1C[C@]2(COC)C(O)C[C@H](OC)[C@@]34C5C[C@]6(O)C(OC)C(O)[C@](OC(C)=O)(C5C6OC(=O)c5ccccc5)C(C(OC)C23)C14", "note": "(some centres undefined)", "activity, negative = inhibition": "2.42% (inactive)"}, {"compound": "CC[C@]1(O)C(=O)OCc2c1cc1n(c2=O)Cc2cc3ccccc3nc2-1", "activity, negative = inhibition": "-8.67% [at 19.4 µM] (inactive)"}, {"compound": "NCCCCC(N)C(=O)O", "note": "(centres undefined)", "Potency": "inactive"}, {"compound": "COC([CH2][Hg])CNC(=O)c1ccccc1OCC(=O)O", "note": "(centres undefined)", "activity, negative = inhibition": "4.39% [at 19.4 µM] (inactive)"}]}]}
